Assay results published in PubChem BioAssay AID1159580 (chemical genetic matrix, 2015).
“And” between values parts separate entries of the source, which are not always exact repeats. Equal values may be shown once. Screen size: about 5,500 compounds; about 2,000 (36%) were called active. Another 18% or so got no clear call; they are omitted. No stated cut-off is given here; in the data, active means normalized growth mostly below about 0.91 (no sharp cut-off); inconclusive means no clear call, values can overlap the other calls; inactive means mostly above about 0.92. This is one part of the list.

Experiment: chemical genetic growth profiling, strain panel (AID 1159580);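 further: tested at 20 µM; growth read once vehicle control cultures reached saturation at 30 °C; 1 = growth at the plate median or of vehicle wells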
Conditions: growth OD

Measured: normalized growth

NCCSSCCN
inactive: S. cerevisiae deletion strains, locus YKL009W, strain mrt4, stronger effect = lower value 1.03 | S. cerevisiae deletion strains, locus YKL068W, stronger effect = lower value 1.01 | S. cerevisiae deletion strains, locus YKL085W, strain MDH1 (second series), stronger effect = lower value 1.01 | S. cerevisiae deletion strains, locus YKL085W, strain MDH1, stronger effect = lower value 1.01 | S. cerevisiae deletion strains, locus YKL160W, strain elf1, stronger effect = lower value 0.995 | S. cerevisiae deletion strains, locus YKL190W, strain CNB1, stronger effect = lower value 1.01 | S. cerevisiae deletion strains, locus YKR001C, strain vps1, stronger effect = lower value 1.02 | S. cerevisiae deletion strains, locus YKR026C, strain gcn3, stronger effect = lower value 0.993 | S. cerevisiae deletion strains, locus YKR091W, strain srl3, stronger effect = lower value 0.993 | S. cerevisiae deletion strains, locus YLL001W, strain dnm1, stronger effect = lower value 0.978 | S. cerevisiae deletion strains, locus YLL026W, stronger effect = lower value 0.989 | S. cerevisiae deletion strains, locus YLL041C, strain sdh2, stronger effect = lower value 0.997 | S. cerevisiae deletion strains, locus YLR027C, strain aat2, stronger effect = lower value 0.99 | S. cerevisiae deletion strains, locus YLR039C, strain RIC1, stronger effect = lower value 1.02 | S. cerevisiae deletion strains, locus YLR058C, strain SHM2, stronger effect = lower value 1.01 | S. cerevisiae deletion strains, locus YLR102C, strain apc9, stronger effect = lower value 0.994 | S. cerevisiae deletion strains, locus YLR113W, strain HOG1, stronger effect = lower value 1.05 | S. cerevisiae deletion strains, locus YLR221C, strain rsa3, stronger effect = lower value 0.998 | S. cerevisiae deletion strains, locus YLR258W, strain gsy2, stronger effect = lower value 0.996 | S. cerevisiae deletion strains, locus YLR262C, strain YPT6 (second series), stronger effect = lower value 0.994 | S. cerevisiae deletion strains, locus YLR262C, strain YPT6, stronger effect = lower value 1.02 | S. cerevisiae deletion strains, locus YLR268W, strain sec22, stronger effect = lower value 1.05 | S. cerevisiae deletion strains, locus YLR320W, strain mms22, stronger effect = lower value 1 | S. cerevisiae deletion strains, locus YLR330W, strain CHS5, stronger effect = lower value 1.01 | S. cerevisiae deletion strains, locus YLR342W, strain FKS1 (second series), stronger effect = lower value 1 | S. cerevisiae deletion strains, locus YLR342W, strain FKS1, stronger effect = lower value 0.983 | S. cerevisiae deletion strains, locus YLR357W, strain rsc2, stronger effect = lower value 0.979 | S. cerevisiae deletion strains, locus YLR370C, strain arc18, stronger effect = lower value 0.993 | S. cerevisiae deletion strains, locus YLR371W, strain rom2, stronger effect = lower value 1.01 | S. cerevisiae deletion strains, locus YLR384C, strain iki3, stronger effect = lower value 0.987 | S. cerevisiae deletion strains, locus YLR418C, strain cdc73, stronger effect = lower value 0.999 | S. cerevisiae deletion strains, locus YML016C, strain PPZ1, stronger effect = lower value 1 | S. cerevisiae deletion strains, locus YML032C, strain rad52, stronger effect = lower value 1.03 | S. cerevisiae deletion strains, locus YML120C, strain ndi1, stronger effect = lower value 0.995 | S. cerevisiae deletion strains, locus YML124C, strain tub3, stronger effect = lower value 1 | S. cerevisiae deletion strains, locus YMR058W, strain fet3, stronger effect = lower value 1 | S. cerevisiae deletion strains, locus YMR078C, strain ctf18, stronger effect = lower value 1.01 | S. cerevisiae deletion strains, locus YMR125W, strain sto1, stronger effect = lower value 1 | S. cerevisiae deletion strains, locus YMR129W, stronger effect = lower value 1 | S. cerevisiae deletion strains, locus YMR205C, strain PFK2, stronger effect = lower value 0.992 | S. cerevisiae deletion strains, locus YMR223W, strain ubp8, stronger effect = lower value 0.981 | S. cerevisiae deletion strains, locus YMR231W, strain pep5, stronger effect = lower value 1 | S. cerevisiae deletion strains, locus YMR263W, strain SAP30, stronger effect = lower value 1.03 and 1 | S. cerevisiae deletion strains, locus YMR307W, strain GAS1, stronger effect = lower value 0.996 | S. cerevisiae deletion strains, locus YNL067W, strain RPL9B, stronger effect = lower value 1.03 | S. cerevisiae deletion strains, locus YNL071W, strain lat1, stronger effect = lower value 1 | S. cerevisiae deletion strains, locus YNL128W, strain TEP1, stronger effect = lower value 1.02 and 1 | S. cerevisiae deletion strains, locus YNL153C, strain GIM3, stronger effect = lower value 1.03 | S. cerevisiae deletion strains, locus YNL175C, strain NOP13, stronger effect = lower value 1 | S. cerevisiae deletion strains, locus YNL183C, strain NPR1, stronger effect = lower value 1 | S. cerevisiae deletion strains, locus YNL197C, strain WHI3, stronger effect = lower value 1.02 | S. cerevisiae deletion strains, locus YNL209W, strain ssb2, stronger effect = lower value 1 | S. cerevisiae deletion strains, locus YNL224C, strain SQS1, stronger effect = lower value 1 | S. cerevisiae deletion strains, locus YNL233W, strain BNI4, stronger effect = lower value 1.02 | S. cerevisiae deletion strains, locus YNL248C, strain rpa49, stronger effect = lower value 0.998 | S. cerevisiae deletion strains, locus YNL250W, strain rad50, stronger effect = lower value 0.999 | S. cerevisiae deletion strains, locus YNL271C, strain bni1, stronger effect = lower value 1.01 | S. cerevisiae deletion strains, locus YNL298W, strain CLA4, stronger effect = lower value 1 | S. cerevisiae deletion strains, locus YNL307C, strain MCK1, stronger effect = lower value 1.01 | S. cerevisiae deletion strains, locus YNL322C, strain KRE1 (second series), stronger effect = lower value 0.998 | S. cerevisiae deletion strains, locus YNL322C, strain KRE1, stronger effect = lower value 1.01 and 0.988 | S. cerevisiae deletion strains, locus YNR049C, strain mso1, stronger effect = lower value 1 | S. cerevisiae deletion strains, locus YNR052C, strain pop2, stronger effect = lower value 1 | S. cerevisiae deletion strains, locus YOL006C, strain TOP1, stronger effect = lower value 1.08 | S. cerevisiae deletion strains, locus YOL012C, strain htz1 0.933 | S. cerevisiae deletion strains, locus YOL147C, strain pex11, stronger effect = lower value 1 | S. cerevisiae deletion strains, locus YOR001W, strain rrp6, stronger effect = lower value 0.989 | S. cerevisiae deletion strains, locus YOR061W, strain CKA2, stronger effect = lower value 1.01 | S. cerevisiae deletion strains, locus YOR069W, strain VPS5, stronger effect = lower value 1.01 | S. cerevisiae deletion strains, locus YOR070C, strain gyp1, stronger effect = lower value 0.999 | S. cerevisiae deletion strains, locus YOR080W, strain dia2, stronger effect = lower value 1 | S. cerevisiae deletion strains, locus YOR083W, strain WHI5 (second series), stronger effect = lower value 1.01 | S. cerevisiae deletion strains, locus YOR083W, strain WHI5, stronger effect = lower value 0.99 | S. cerevisiae deletion strains, locus YOR106W, strain vam3, stronger effect = lower value 0.985 | S. cerevisiae deletion strains, locus YOR136W, strain idh2, stronger effect = lower value 0.991 | S. cerevisiae deletion strains, locus YOR144C, strain elg1, stronger effect = lower value 1.01 | S. cerevisiae deletion strains, locus YOR184W, strain ser1, stronger effect = lower value 0.966 | S. cerevisiae deletion strains, locus YOR231W, strain MKK1, stronger effect = lower value 1.09 | S. cerevisiae deletion strains, locus YOR265W, strain rbl2, stronger effect = lower value 0.993 | S. cerevisiae deletion strains, locus YOR270C, strain vph1, stronger effect = lower value 1.02 | S. cerevisiae deletion strains, locus YOR290C, strain snf2, stronger effect = lower value 1.01 | S. cerevisiae deletion strains, locus YOR316C, strain cot1, stronger effect = lower value 1.01 | S. cerevisiae deletion strains, locus YPL051W, strain arl3, stronger effect = lower value 0.982 | S. cerevisiae deletion strains, locus YPL055C, strain LGE1, stronger effect = lower value 0.994 | S. cerevisiae deletion strains, locus YPL078C, strain atp4, stronger effect = lower value 0.998 | S. cerevisiae deletion strains, locus YPL106C, strain sse1, stronger effect = lower value 0.984 | S. cerevisiae deletion strains, locus YPL240C, strain hsp82, stronger effect = lower value 0.991 | S. cerevisiae deletion strains, locus YPL241C, strain CIN2, stronger effect = lower value 1.01 | S. cerevisiae deletion strains, locus YPL256C, strain CLN2, stronger effect = lower value 1.07 | S. cerevisiae deletion strains, locus YPR119W, strain clb2, stronger effect = lower value 1.01 | S. cerevisiae deletion strains, locus YPR141C, strain kar3, stronger effect = lower value 0.997 | S. cerevisiae deletion strains, locus YPR163C, strain tif3, stronger effect = lower value 1.01 | S. cerevisiae deletion strains, locus YPR167C, strain met16, stronger effect = lower value 1 | S. cerevisiae deletion strains, strain wtn01, stronger effect = lower value 1.03 | S. cerevisiae strains, strain wild type, stronger effect = lower value 1.01
